From PubChem
MITF act: MITF TRPM1 promoter activation in melanoma cells. activation, % at 12.5 µM. SK-MEL-5 TRPM1-promoter luciferase, 24 h; % of positive control, neutral wells = 0. 300,000 tested, 0.75% active;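 active = mean activation of at least 80% with every replicate also reaching 80%; inconclusive = mean reaches 80% but some replicate falls short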;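 note: 0% = neutral control wells and 100% = parthenolide positive control wells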
HSF1 inh: HSF1 inhibition. NIH3T3-HGL HSE-luciferase, MG132-induced, luminescence 8 h; hits give low values. 300,000 tested, 0.77% active. activity change, negative = inhibition, % at 7.5 µM (by protocol);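 active = more than half of replicate wells show activity change below -50%, luminescence cut by over half; inconclusive = some wells, but at most half, below -50%; inactive = no replicate well below -50%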;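 note: luciferase reports HSF-1 transcriptional activity via heat shock element; 0% = median of DMSO wells and -100% = zero luminescence signal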
HSF1 activator: increases HSF-1 driven luciferase reporter signal; NIH3T3-HGL HSF-1 luciferase reporter, MG132, 8 h; 100% = twice DMSO control signal; activation, % at 9 µM; 300,000 tested, 1.7% active; AID 504408;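 active = mean replicate activation of at least 50% with a set share of replicates each reaching 50%; inconclusive = only one of those two conditions met; inactive = mean below 50% and too few replicates reaching it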;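 note: 0% = median of the neutral control wells and 100% = twice that signal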
Wnt act: activates Wnt/beta-catenin signaling in a reporter cell assay; activator, plate reader; activation, % at 9.35 µM; 300,000 tested, 1.2% active; AID 743398; in the data active = activation above about 30%, passing the limit was not always enough; inconclusive = no clear call, values can overlap the other calls;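 note: 0% = neutral control wells and 100% = positive control wells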
esBAF inh: inhibitors of esBAF chromatin remodeling in mouse ES cells. Bmi1-luciferase knock-in reporter, 24 h; 100% = twice the neutral-well signal. reporter increase, % at 12.5 µM. 350,000 tested, 2% active; in the data active = activation above about 40%; inconclusive = no clear call, values can overlap the other calls;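 note: 0% = median of the plate's neutral control wells and 100% = double that signal; a rise in the Bmi1 reporter signal indicates esBAF inhibition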
* marks the source's active call; other numbers are inactive results. Only some compounds are listed: those with a hit (about 3.8% of all), similar ones and a draw of the others.

What do the screens show for `COc1cc(C(=O)Sc2ccc(Cl)cc2)cc(OC)c1OC`?
MITF act: 9.2; HSF1 inh: 59.9; HSF1 activator: 78.7*; Wnt act: -3.7; esBAF inh: -1.3

Results for O=C1CCN(Cc2ccccc2)C=C1c1ccc2ccccc2c1 ?
MITF act: 50.7; Wnt act: 43.7*; esBAF inh: 63.3*

How did CC1C/C(=C/c2ccco2)C(=O)/C(=C/c2ccco2)C1 (stereo not drawn) do in these assays?
HSF1 inh: 2.1; HSF1 activator: 2.4

How did CC(=O)c1cccc(NC(=S)NC(=O)c2ccccc2C)c1 do in these assays?
MITF act: 14.5; HSF1 inh: -5.8; HSF1 activator: 9.9; Wnt act: 4.7

Results for COc1ccc(-n2c(=O)c3ccccc3c3ccccc3c2=O)cc1 ?
MITF act: -11.3; HSF1 inh: 2.1; HSF1 activator: 15.0; Wnt act: -13.3

Results for O=C(COC(=O)c1ccc[nH]c1=O)NCCc1ccc(Cl)cc1Cl ?
MITF act: 4.3; HSF1 inh: 18.5; HSF1 activator: 28.1; Wnt act: 49.7*

What do the screens show for `O=C(Nc1ccccc1)c1ccc2snnc2c1`?
MITF act: 11.1; HSF1 inh: 4.3; HSF1 activator: 6.0; Wnt act: 13.0

How did CCC(=O)Nc1ccc2c(c1)C(=O)N(C)C[C@H](OC)[C@H](C)CN(Cc1cccc(F)c1)[C@@H](C)CO2 do in these assays?
esBAF inh: -5.2

What do the screens show for `Cc1noc(C)c1S(=O)(=O)Nc1ccc2c(c1)C(=O)N([C@H](C)CO)C[C@@H](C)[C@H](CN(C)S(=O)(=O)c1ccc(Cl)cc1)OCCCC[C@@H](C)O2`?
esBAF inh: -5.7

Results for CC(C)=C1C2CCC1C1C(=O)N(c3nccs3)C(=O)C21 (stereo not drawn) ?
MITF act: -2.6; HSF1 inh: -4.4; HSF1 activator: -14.1; Wnt act: -0.6

What do the screens show for `COc1ccccc1C#Cc1ccc2c(c1)[C@H]1[C@H](CCN1C(=O)CN1CCOCC1)[C@H](CO)N2`?
esBAF inh: 10.3

How did O=c1cc(-c2ccccc2)oc2ccc(O)cc12 do in these assays?
MITF act: 57.1; HSF1 inh: 32.8; HSF1 activator: 46.5; Wnt act: 59.5*; esBAF inh: 30.9

Results for Clc1ccc(/C=N/Nc2nnc(Cl)c3ccccc23)cc1 ?
MITF act: 39.0; HSF1 inh: 85.0; HSF1 activator: 120.8*; Wnt act: 10.6; esBAF inh: 89.5*

How did Cc1nc2ccccc2nc(C)c1=NOCc1ccccc1Cl do in these assays?
MITF act: -5.8; HSF1 inh: 22.4; HSF1 activator: 55.3*; Wnt act: 9.6

Results for CC(=O)c1sc(NC(=O)COc2ccc(Cl)cc2Cl)nc1C ?
MITF act: 46.7; Wnt act: 6.5; esBAF inh: 45.0*

Results for COc1cccc(NC(=O)c2cc3ccccc3o/c2=N\O)c1 ?
HSF1 inh: 43.7; HSF1 activator: inconclusive; Wnt act: -0.4; esBAF inh: -54.8

What do the screens show for `CO[C@@H]1CN(C)C(=O)c2cc(NC(=O)NC(C)C)ccc2OC[C@H](C)N(C)C[C@@H]1C`?
esBAF inh: 0.1

How did CC(C)C(=O)Nc1cccc(NC(=O)c2cc3ccccc3o2)c1 do in these assays?
HSF1 inh: 14.4; HSF1 activator: 44.4; Wnt act: 26.8; esBAF inh: 72.1*

How did C[C@H](CO)N1C[C@H](C)[C@@H](CN(C)C(=O)c2ccncc2)OCCCC[C@H](C)Oc2ccc(N(C)C)cc2C1=O do in these assays?
esBAF inh: -0.4

How did Oc1ccccc1-c1cc(-c2ccc(F)cc2)n[nH]1 do in these assays?
MITF act: 36.2; HSF1 inh: 12.6; HSF1 activator: 45.0; Wnt act: 53.4*; esBAF inh: -6.4

What do the screens show for `CCCN1CCN(C(=O)c2cc(COc3ccc4ncccc4c3)on2)CC1`?
MITF act: 11.5; HSF1 inh: -57.0*; HSF1 activator: -66.3; Wnt act: 4.1

How did O=C(CC(C(=O)O)c1c[nH]c2ccccc12)c1ccccc1 (stereo not drawn) do in these assays?
MITF act: 0.7; HSF1 inh: 8.6; HSF1 activator: 15.0; Wnt act: 4.0; esBAF inh: 27.4*

What do the screens show for `Oc1ccccc1C1NN=C(c2ccccc2)S1` (stereo not drawn)?
HSF1 inh: 71.2; HSF1 activator: 81.2*; Wnt act: 12.1; esBAF inh: 0.5

How did COc1ccc(-c2cc3nc4ccccc4n3c(N)c2C#N)cc1 do in these assays?
MITF act: 113.7*; HSF1 inh: 4.7; HSF1 activator: 29.2; Wnt act: 22.6

Results for COc1ccc(-c2ccc([C@H]3[C@@H](C#N)N(C(=O)c4cccc(F)c4)[C@@H]3CO)cc2)cc1 ?
esBAF inh: 50.7*
